An excerpt weighted towards active compounds, which were near 19% of everything screened.
SW480 rerep = induces DNA re-replication in SW480 colon adenocarcinoma cells; AID 624297; SW480 DNA re-replication, Hoechst DNA content imaging, 48 h; 340,000 tested, 1.8% active; Potency, µM (doses to about 46.1 µM), for the others: at the highest dose re-replication activation, usual class: activators; further: potency means the concentration at half of the fitted maximal effect; % of control where 0% means no effect; nearly all actives have a fitted effect of over 55% in size
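Image-based DNA-content assay: after two days of treatment, nuclei were labelled with the DNA dye Hoechst and imaged, and hits were compounds raising the count of nuclei showing high fluorescence intensity.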
TDP1 cell CPT = growth inhibition of DT40 Tdp1-/-;hTDP1 cells with camptothecin (screen for TDP1 inhibitors); 420,000 tested, 12% active; Potency, µM (series often up to 46.2 µM), for inactives: at the top dose activity change, negative = growth inhibition, most hits filed as inhibitors; chicken DT40 Tdp1-/-;hTDP1 cells + 20 nM CPT, ATP luminescence, 48 h; further: potency means the concentration at half of the fitted maximal effect; on the % scale 0 is the no-effect control and ±100 the full control effect; nearly all actives have a fitted effect of over 55% in size
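Cell growth measured by CellTiter-Glo luminescence after a minimum 48 h, 37 C compound exposure with 20 nM CPT in Tdp1-knockout DT40 cells stably expressing hTDP1, seeded 400/well; qHTS titration format.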
Chronic BCR inh = inhibitors of chronic active B-cell receptor signaling | ABC-DLBCL IkBa-CBG/CBR reporter, luminescence ratio, 4 h | Potency, µM (series often up to 46.1 µM), without a hit: top-dose activity change, negative = inhibition, hits mostly inhibitors | 340,000 tested, 0.05% active | AID 493014; active means well fitted inhibition curve with a large enough effect in the signal ratio, with a control signal flat, not every such curve was filed as active; inconclusive means small, poorly fitted or top-dose-only effect, or effect the other way, or a change in a side signal; the % refers to the signal ratio;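 further: potency means the concentration at half of the fitted maximal effect; plate controls were basal doxycycline-induced cells for no effect and cells given 10 µM MG132 for full effect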
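Doxycycline induced both beetle luciferases in TMD8 lymphoma cells; IKK-driven degradation limits the IkappaBalpha-fused green signal, while red luminescence normalises for cell number and nonspecific effects. Compounds tested up to 46 uM, 4 hrs.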
IL-1B inflam inh = blocks inflammasome-driven IL-1 beta release | THP-1 LPS/ATP IL-1B secretion, AlphaLISA, 16 h; active compounds read low | activity change, % at 57.5 µM | 360,000 tested, 4.7% active | AID 743279; in the data active means activity change below about -50%; inconclusive means mostly about -30% to -49%; further: on the % scale 0 is the no-effect control and ±100 the full control effect
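THP-1 cells pretreated 1 hr with compounds (up to 57.5 uM final), then stimulated with LPS (250 ng/mL final) plus ATP (1.25 mM final); secreted IL-1B measured by AlphaLISA after 16 hr, decreased signal indicating inhibition.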
TDP1 cell noCPT = qHTS for Inhibitors of human tyrosyl-DNA phosphodiesterase 1 (TDP1): qHTS in cells in absence of CPT | DT40 Tdp1-/- hTDP1 cells, no CPT, ATP luminescence, 48 h | Potency, µM (titrated, usually from 46.2 µM), for the others: at the top dose activity change, negative = growth inhibition, actives largely listed as inhibitors | 420,000 tested, 15% active; further: potency means the concentration at half of the fitted maximal effect; on the % scale 0 is the no-effect control and ±100 the full control effect; nearly all actives have a fitted effect of over 55% in size
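DT40 Tdp1-/-;hTDP1 cells, no CPT (DMSO vehicle only), 400 cells/well; compounds pin-transferred; ≥48 hr, 37 °C; CellTiter-Glo 30 min RT dark, luminescence read.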
MCF10A rereplic = DNA re-replication induction in MCF 10a cells; MCF 10A DNA re-replication, Hoechst nuclear intensity, 48 h; Potency, µM (series often up to 46.1 µM), inactives show at the highest dose activity, positive = re-replication, actives largely listed as activators; 350,000 tested, 2.9% active; further: potency means the concentration at half of the fitted maximal effect; % of control where 0% means no effect; nearly all actives have a fitted effect of over 50% in size
The depositor's hits bear a star; u = inconclusive; x = no result given; [ ] = another dose, or the depositor's remark. Unless noted, the call rests on the fitted dose curve; in most records, active means well fitted curve in the direction sought with a large enough effect; inconclusive means small, poorly fitted or top-dose-only effect, or another doubt; inactive means no such curve, though single readings can be large; an effect the other way counts as inactive or inconclusive.

SMILES | SW480 rerep | TDP1 cell CPT | Chronic BCR inh | IL-1B inflam inh | TDP1 cell noCPT | MCF10A rereplic
CCCC(=O)N1CCN(c2nnc(-c3ccccc3)c3ccccc23)CC1 | -19% | -19% | 5% | -51* | -14% | 20%
O=C(c1ccco1)N1CCN(c2ncnc3c2[nH]c2ccc(Cl)cc23)CC1 | 9% | x | u | x | x | u
Cc1ccc(CN2C(=O)CSCC2(C)C(=O)Nc2c(C)cccc2C)cc1 (stereo unspecified) | x | 13% | x | -17 | -3% | x
O=C(Nc1nc2c(s1)CCCC2)c1ccc(Br)s1 | u | 16µM* | u | -93* | 29µM* | 0%
O=C(OCc1cn([C@@H]2CN(Cc3cccs3)[C@@H](c3ccc(Cl)cc3)C[C@H]2O)nn1)c1ccccc1 | x | u | x | -20 | u | x
O=C(Nc1cccc(C(F)(F)F)c1)OCCN1CCN(Cc2ccccc2)CCC1=O | -12%[9.22 µM] | 21µM* | -3% | -17 | u | u
CCOC(=O)C1=CN(Cc2cccc(F)c2)S(=O)(=O)N(CC)C1c1ccc(C(F)(F)F)cc1 (stereo unspecified) | u | 21µM* | 5% | -2 | 23µM* | u
CCOC(=O)COc1ccc(/C=C/[N+](=O)[O-])c(OCC(=O)OCC)c1 | u | 12µM* | u | -97* | 21µM* | u
Cn1cc(-c2nc3cncnc3n(Cc3ccccc3Cl)c2=O)c2ccccc21 | x | -3% | x | x | -9% | x
O=C(Nc1ccc(C(=O)Nc2ccccc2Cl)cc1)c1cccnc1 | 1% | -22% | -3% | -1 | -28% | -1%
O=S(=O)(c1ccc(NC(=S)NC23CC4CC(CC(C4)C2)C3)cc1)N1CCCCC1 | x | u | x | -3 | 21µM* | x
CC(Oc1ccc2c(-c3ccccc3)cc(=O)oc2c1)C(=O)NCCCn1ccnc1 (stereo unspecified) | -4% | 23µM* | 7% | -23 | 15µM* | u
CCOC(=O)C1CCN(C2=C(NS(=O)(=O)c3ccc(Cl)cc3)C(=O)c3ccccc3C2=O)CC1 | u | -16% | 2% | -9 | u | u
COC(=O)c1ccc2nc(-c3ccc(OC)c(OC)c3)c(Cc3ccc(OC)cc3C)n2c1 | x | u | x | 30 | 26µM* | x
Cc1ccc(C)c(Cn2c3ccccc3c3cnn(CC(=O)NC(C)c4ccccc4)c(=O)c32)c1 (stereo unspecified) | x | 2.9µM* | x | x | 2.3µM* | x
COC(=O)c1ccc(C(=S)NCC2(N(C)C)CCCCC2)cc1 | 5% | -23% | u | 19 | -23% | -8%
Cc1ccc(OCCSc2nc3ncnc(N)c3[nH]2)cc1 | -86% | 8.2µM* | -24% | -8 | u | u
c1ccc(C(Cc2nc(-c3ccncc3)no2)c2ccccc2)cc1 | -1% | 18µM* | 0% | -29 | u | 4%
O=CNC(n1cnc2c(N3CCOCC3)ncnc21)C(Cl)(Cl)Cl (stereo unspecified) | 1% | -11% | -14% | 17 | -23% | 2%
O=C(c1ccc2c3c(cccc13)CC2)C1CCCN(C(=O)c2cccnc2)C1 (stereo unspecified) | -1% | 12µM* | 0% | 1 | 21µM* | 6%
CCc1nc2c(OCC(=O)C(C)(C)C)cccn2c1N(C)C(=O)COc1ccccc1 | x | -23% | x | 5 | -2% | x
CCCCN(C(=O)c1cccc(-n2cnnn2)c1)c1c(N)n(CCCC)c(=O)[nH]c1=O | x | 4% | x | 29 | 1% | x
O=C(c1ccc2c(c1)N(Cc1cccc(Cl)c1)C(=O)c1ccccc1S2(=O)=O)N1CCC(Cc2ccccc2)CC1 | x | 4.1µM* | 10% | x | 4.1µM* | x
COc1ccccc1-c1cc(C(F)(F)F)nc(S(=O)(=O)CCCC(=O)Nc2cc(C)on2)n1 | 16µM* | 0.92µM* | u | -102* | 1µM* | 21µM*
Cc1cccc(-c2cc3nc4c(c(N5CCC6(CC5)OCCO6)n3n2)CCCC4)c1 | -1% | -30% | x | 6 | -26% | 15%
SMILES | SW480 rerep | TDP1 cell CPT | Chronic BCR inh | IL-1B inflam inh | TDP1 cell noCPT | MCF10A rereplic
COc1ccc(CCNC(=O)CCc2c(C)nc3nc(C)nn3c2C)cc1OC | x | 7% | x | x | 17% | x
COc1ccc(-c2[nH]c(-c3ccc(OC)c(OC)c3)nc2SCC(=O)Nc2ccccc2)cc1 | x | 16µM* | x | x | u | x
COc1ccc2cc(C3CC(c4cccs4)=NN3C(C)=O)c(Cl)nc2c1 (stereo unspecified) | -16% | 0% | -1% | 10 | -8% | 8%
Cn1c2ccccc2c(=O)c2cc(C#Cc3ccc(N)cc3)ccc21 | u | u | u | 4 | u | -3%
Cn1c(SCC(=O)NCCc2ccccc2)ncc(C(=O)Nc2ccc(F)cc2)c1=O | 0% | u | u | 17 | u | -1%
Cc1nn2c(NCCN3CCOCC3)c3c(nc2c1-c1ccccc1)CCCC3 | -6% | 2.6µM* | 0% | -15 | 5.8µM* | u
COc1ccc(NC(=O)C(=O)NCC(c2cccnc2)N2CCc3ccccc32)cc1OC (stereo unspecified) | x | u | x | x | 21µM* | x
Cc1ccccc1N1CCN(C2CCCN(C(=O)c3ccccn3)C2)CC1 (stereo unspecified) | 12% | -59% | 4% | -5 | 26µM* | 8%
COc1ccccc1CNC(=O)CCC1N=C2c3ccccc3N=C(SCC(N)=O)N2C1=O (stereo unspecified) | x | 29µM* | 22% | x | 3.7µM* | x
O=C(Nc1nc(=O)c2ccccc2s1)c1ccc(Cl)cc1 | 5% | u | u | 14 | u | -2%
O=S1(=O)C=C[C@@H](COCc2ccccc2)N1Cc1ccc(Br)cc1 | x | u | x | -27 | u | x
CCN(C(C)=O)c1cnc(C=NNC(N)=S)c2ccccc12 | 10µM* | 3.7µM* | x | 119 | 4.6µM* | 4.6µM*
O=C(CSc1nnc(-c2ccccc2F)n1C1CC1)N1CCCC1 | x | -3% | x | -5 | -4% | x
N=C1C(c2ccccc2)=C(O)CN1c1cccc(S(=O)(=O)NCc2ccco2)c1 | -10% | -1% | -2% | 7 | -1% | -4%
O=C(CSc1cn(CCNC(=O)c2c(F)cccc2F)c2ccccc12)NCC1CCCO1 (stereo unspecified) | -6% | -10% | -6% | 0 | u | -2%
Cc1nnc(N2C(=O)c3oc4ccccc4c(=O)c3C2c2ccc(Cl)cc2)s1 (stereo unspecified) | x | -22% | 3% | x | -24% | x

Screens from PubChem.
